This is part of a sample that, as a whole, favours compounds with a hit. Of some 83,000 tested, about 20% had one in any assay.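 The test compound was applied at a single concentration to cells in 96-well plates for 48 hours, and percent growth was recorded.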 Values without a mark were called inactive. Active and inactive are the calls of the source. Rule for the calls: active = growth percent below 10; inactive = the rest.

Test systems include NCI-H23 lung; NCI-H226 lung; NCI-H322M lung; HOP-62 NSCLC; NCI-H460 lung; HOP-92 NSCLC; NCI-H522 lung; A549/ATCC NSCLC; 786-0 renal; COLO 205 colon.
Common to all, as to assay: NCI-60 one-dose screen, 48 h (100 = growth as untreated, 0 = no growth, -100 = all killed)
What all share (conditions): 10 µM unless noted

For the compound `Cc1cc(C)n(CC(=O)Nc2ccc(-c3nc4ccccc4s3)cc2)n1`, the growth in the assay on NCI-H23 lung was 93.8%; with NCI-H226 lung it was 100%; in the assay with NCI-H322M lung it was 99.9%; with HOP-62 NSCLC it was 105%; in the assay with NCI-H460 lung, 102%; with HOP-92 NSCLC it was 97.7%. The growth with NCI-H522 lung was 103%; with A549/ATCC NSCLC, 94.7%; with 786-0 renal it was 106%; in the assay with COLO 205 colon it was 112%.

As for `CC(C)(C)CC(C)(C)Nc1c(-c2c(O)c3ccccc3oc2=O)nc2c(Cl)cc(C(F)(F)F)cn12`, the growth was 103% with NCI-H23 lung; 97.5% with NCI-H226 lung; 94% in the assay with NCI-H322M lung; 92.5% with HOP-62 NSCLC; 107% with NCI-H460 lung; 87.7% in the assay on HOP-92 NSCLC. Moreover, the growth is 81.4% in the assay with NCI-H522 lung, 85.5% in the assay with A549/ATCC NSCLC, 97% with 786-0 renal and 112% in the assay on COLO 205 colon.

Consider `CCN(CC)CCNc1ccc(N=Nc2cnc3ccccc3c2)c2ccccc12`, for which the growth is -92.6% (active) in the assay with NCI-H23 lung; -73.6% (active) in the assay with NCI-H226 lung; 10.8% in the assay with NCI-H322M lung; -84.6% (active) in the assay on HOP-62 NSCLC; -78.8% (active) in the assay on NCI-H460 lung; -82.4% (active) in the assay with HOP-92 NSCLC. For the same compound, the growth was -87.2% (active) in the assay on NCI-H522 lung, -97.9% (active) with A549/ATCC NSCLC, -87.9% (active) in the assay with 786-0 renal and -82.2% (active) in the assay on COLO 205 colon.

For the compound `CCN1/C(=C/C=C/c2n(-c3ccccc3)c3ccc(-c4nc5ccccc5s4)cc3[n+]2CC)N(c2ccccc2)c2ccc(-c3nc4ccccc4s3)cc21`, the growth in the assay with NCI-H23 lung is -0.899% (active); with NCI-H226 lung, 0.213% (active); in the assay with NCI-H322M lung it was 14.5%; in the assay on HOP-62 NSCLC it was -7.25% (active); in the assay with NCI-H460 lung it was -1.59% (active); with HOP-92 NSCLC, 1.91% (active). The growth was -0.409% (active) in the assay with NCI-H522 lung, 3.13% (active) in the assay with A549/ATCC NSCLC, 3.99% (active) in the assay on 786-0 renal and -5.05% (active) with COLO 205 colon.

Regarding `COc1cc(N2CCC(N3CCN(C)CC3)CC2)ccc1Nc1ncnc(Nc2ccccc2S(=O)(=O)C(C)C)n1`, the growth was 102% in the assay on NCI-H23 lung; 109% in the assay with NCI-H226 lung; 109% in the assay on NCI-H322M lung; 86.7% in the assay on HOP-62 NSCLC; 102% with NCI-H460 lung; 105% in the assay with HOP-92 NSCLC. Besides, the growth was 80.5% in the assay on NCI-H522 lung, 104% in the assay with A549/ATCC NSCLC, 99.7% with 786-0 renal and 99% in the assay on COLO 205 colon.

Turning to `O=C(NCCO)Nc1ccc(-c2nc(N3CCOCC3)c3cccn3n2)cc1`, the growth in the assay with NCI-H23 lung was 18.2%; in the assay with NCI-H226 lung, 6.97% (active); in the assay on NCI-H322M lung, 18%; in the assay with HOP-62 NSCLC, -0.0166% (active); with NCI-H460 lung, 8.21% (active); in the assay on HOP-92 NSCLC it was -21.4% (active). Also, the growth in the assay on NCI-H522 lung was 10.1%; in the assay on A549/ATCC NSCLC it was 2.7% (active); with 786-0 renal it was -5.56% (active); in the assay on COLO 205 colon, -7.82% (active).

With `O=C1NC(=O)/C(=C/c2ccc3nccc(-c4ccncc4)c3c2)S1`, the growth is -17.4% (active) in the assay on NCI-H23 lung; -54.5% (active) in the assay on NCI-H226 lung; -50.8% (active) in the assay with NCI-H322M lung; -36.1% (active) in the assay with HOP-62 NSCLC; -2.65% (active) in the assay with NCI-H460 lung; -41.1% (active) in the assay with HOP-92 NSCLC. In addition, the growth with NCI-H522 lung is -95.6% (active); in the assay with A549/ATCC NSCLC, -51.8% (active); with 786-0 renal, -41.6% (active); in the assay on COLO 205 colon, -56.6% (active).

Regarding `O=C(c1c(F)ccc(NS(=O)(=O)N2CC[C@@H](F)C2)c1F)c1c[nH]c2ncc(-c3cnc(C4CC4)nc3)cc12`, the growth with NCI-H23 lung was 58.6%; in the assay with NCI-H226 lung, 62.3%; in the assay with NCI-H322M lung, 21.6%; in the assay on HOP-62 NSCLC, 37.7%; in the assay on NCI-H460 lung it was 37.3%; with HOP-92 NSCLC, 35.7%. The growth was 32.5% in the assay on NCI-H522 lung, 33.8% with A549/ATCC NSCLC, 39.8% with 786-0 renal and 0.255% (active) in the assay with COLO 205 colon.

For the compound `Cn1cnc2c(F)c(Nc3ccc(Br)cc3Cl)c(C(=O)NOCCO)cc21`, the growth in the assay with NCI-H23 lung is 25.7%; in the assay on NCI-H226 lung, 55.3%; in the assay on NCI-H322M lung it was 11.2%; in the assay with HOP-62 NSCLC, 28.6%; in the assay with NCI-H460 lung, 60.2%; in the assay with HOP-92 NSCLC, -0.548% (active). Also, the growth in the assay on NCI-H522 lung is 44.4%; with A549/ATCC NSCLC, 35.8%; with 786-0 renal it was 71.1%; in the assay on COLO 205 colon, -3.79% (active).

Turning to `Clc1ccc2c(NCCCNCc3ccc4c(c3)OCO4)ccnc2c1`, the growth in the assay on NCI-H23 lung was 72.7%; in the assay on NCI-H226 lung, 80.1%; in the assay with NCI-H322M lung, 71.8%; in the assay on HOP-62 NSCLC, 42.7%; in the assay with NCI-H460 lung, 60.5%; with HOP-92 NSCLC it was 47.4%. Also, the growth is 20.1% with NCI-H522 lung, 51.2% in the assay on A549/ATCC NSCLC, 66.8% in the assay on 786-0 renal and -56.6% (active) with COLO 205 colon.

Consider `COc1cc2ncnc(Nc3ccc(F)c(Cl)c3)c2cc1NC(=O)/C=C/CN1CCCCC1`, for which the growth with NCI-H23 lung is -54.1% (active); with NCI-H226 lung, -83.4% (active); in the assay with NCI-H322M lung it was -1.5% (active); with HOP-62 NSCLC it was -51.9% (active); with NCI-H460 lung it was -69.9% (active); with HOP-92 NSCLC it was -83.6% (active). The growth in the assay with NCI-H522 lung is -56.9% (active); with A549/ATCC NSCLC, -76.9% (active); with 786-0 renal, -81.7% (active); in the assay with COLO 205 colon, -76.6% (active).

Turning to `COc1cc(Nc2ncc(F)c(Nc3ccc4c(n3)N(COP(=O)(O)O)C(=O)C(C)(C)O4)n2)cc(OC)c1OC`, the growth in the assay with NCI-H23 lung is 29.7%; with NCI-H226 lung, -14.6% (active); in the assay on NCI-H322M lung, 20.6%; in the assay with HOP-62 NSCLC it was 2.67% (active); with NCI-H460 lung, 25.4%; in the assay on HOP-92 NSCLC, -39.5% (active). Moreover, the growth is -28.5% (active) in the assay on NCI-H522 lung, 0.294% (active) in the assay on A549/ATCC NSCLC, -23.8% (active) with 786-0 renal and -22.8% (active) with COLO 205 colon.

Turning to `Clc1ccc(/C=C/c2cc(N3CCOCC3)c3cc(Cl)c(Cl)cc3n2)cc1`, the growth was 100% with NCI-H23 lung; 85.5% in the assay with NCI-H226 lung; 94.3% in the assay on NCI-H322M lung; 122% in the assay on HOP-62 NSCLC; 95% in the assay with NCI-H460 lung; 96.6% with HOP-92 NSCLC. The growth in the assay on NCI-H522 lung is -43.7% (active); in the assay with A549/ATCC NSCLC it was 79.9%; with 786-0 renal, -11% (active); in the assay with COLO 205 colon, 98.1%.

(Values after PubChem BioAssay (NCI).)
